PubChem BioAssay AID1789 (The Scripps Research Institute Molecular Screening Center, 2009)
Out of some 290,000 compounds screened, about 2,700 (0.93%) were called active. Shown is part of a subset that was picked to be rich in actives. A number with no mark means an inactive call.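 Rule for the calls: active = inhibition above the screen-wide mean plus 3 SD, computed separately per campaign (cut at about 16% in these data); inactive = the rest.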

tested on: Heat shock protein HSP 90 (rabbit reticulocyte lysate; luciferase refolding); assay: HSP90 inhibitors, primary screen, cell lysate, luminescence (AID 1789); conditions: 3 h, at 5.6 µM, hits give high values;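 note: 0% = DMSO wells and 100% = 60 µM geldanamycin wells; inhibitors lower the luminescence because luciferase stays unfolded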

Row | SMILES | inhibition
1 | COc1cccc(C(=O)N/N=C(\C)c2cccc(NC(=O)c3ccc(F)cc3)c2)c1OC | -0.84%
2 | O=C(Cc1ccsc1)N1CCN(S(=O)(=O)c2cc(C(F)(F)F)cc(C(F)(F)F)c2)CC1 | -2.85%
3 | Cc1nc2ccccc2nc(C)c1=NOCc1ccc(Cl)cc1Cl | -1.08%
4 | CCCOc1ccc(C(=O)NCCc2ccccc2)cc1 | 20.7% (active)
5 | O=C(c1ccc(Br)o1)N1CCN(CCOc2ccccc2)CC1 | -4.13%
6 | NNC(=O)c1nnn(-c2nonc2N)c1CN1CCCC1 | 2.68%
7 | COc1ccc(C(=O)O/N=C(\N)c2ccccn2)cc1[N+](=O)[O-] | -3.48%
8 | CCOC(=O)c1c(C)[nH]c2c1-c1ccccc1C(=O)C2=O | -1.61%
9 | Cc1cc(NC(=O)c2ccccc2C)no1 | 1.41%
10 | CC(=O)Nc1nc(C)c(-c2csc(Nc3ccc(S(N)(=O)=O)cc3)n2)s1 | -0.54%
11 | O=C1CCC(Cc2ccccc2)N1 (configuration not stated) | 0.74%
12 | COC(=O)C1[C@H]2SC(C)(C)C(C(=O)OC)N2C(=O)N1Cc1nc2ccccc2s1 (some centres not stated) | 26.1% (active)
13 | Fc1ccccc1/C=C1\CCCC2=C1Nc1ncnn1C2c1ccccc1F (configuration not stated) | 5.24%
14 | COc1cccc(OCCOc2cccc(/C=N/n3cnnc3)c2)c1 | 10.3%
15 | CCOc1ccccc1NS(=O)(=O)c1c[nH]c(C(=O)OC)c1 | -0.36%
16 | O=C(NCCc1ccc(Cl)cc1Cl)c1cc([N+](=O)[O-])c[nH]c1=O | -4.08%
17 | CC(C)(C)c1ccc(C(=O)NCCn2c(N)c(C#N)c3nc4ccccc4nc32)cc1 | 2.15%
18 | Cc1ccc(-c2cc(N)on2)cc1 | 3.55%
19 | COc1ccc(-c2nc(-c3ccccc3)no2)c(OC)c1 | 44.3% (active)
20 | Clc1c(OCCCn2ccnc2)ccc2ccccc12 | 1.78%
21 | Cc1ccc(-c2cn3cc([N+](=O)[O-])ccc3n2)cc1 | 26.2% (active)
22 | Brc1ccc(-c2nnc(-c3ccccc3)o2)o1 | -0.79%
23 | CCOc1ncccc1C(=O)OCc1cn2cc(Cl)ccc2n1 | -0.94%
24 | COc1cc(/C=N/NC(=O)c2ccccc2)ccc1OS(=O)(=O)c1ccccc1 | -0.09%
25 | O=C(CN1CCN(C(=O)C2CCCO2)CC1)Nc1c(Cl)cccc1Cl (configuration not stated) | -1.9%
26 | CCOC(=O)CNC(=O)c1nn(-c2cccc(OC)c2)c(=O)c2ccccc12 | 20.7% (active)
27 | Cc1cc(=O)oc2c1ccc1ccccc12 | -1.23%
